aSyn UTR act: Activators via SNCA 5'UTR binding, MLPCN; AID 1814, 2009; activity score, % (tested at 7.5 µM), hits read low; actives 7.1% (n = 300,000); alpha-synuclein 5'UTR reporter, activators screen; in the data active means activity score below about -60%
An asterisk follows results filed as active. Not all results are given here.

SMILES | aSyn UTR act
O=C1c2ccccc2CN1CCSC(=S)N1CCOCC1 | -105*
CN(C)CCN(C(=O)c1ccc2c(c1)OCCO2)c1nc2c(Cl)cccc2s1 | -97*
Cn1c(N)c(C(C[N+](=O)[O-])c2c(F)cccc2Cl)c(=O)n(C)c1=O (stereo not drawn) | -66*
COc1ccc(N2Cc3ccccc3/C2=N\C(=O)Nc2ccccc2)cc1 | -64*
N/C(=N\OC(=O)c1ccc2c(c1)OCO2)c1ccncc1 | -102*
Brc1ccc2nc(-c3cccs3)c(NCC3CCCO3)n2c1 (stereo not drawn) | -175*
Cc1ccc(/C=N/Nc2cccc3cccnc23)c(O)c1 | -271*
C(=C\c1ccc2ccccc2n1)/c1ccccc1 | 67
Cc1ccc2ncc(NC(=O)c3ccc(F)cc3)c(=O)n2c1 | -139*
CCCNc1nc(-c2ccccc2)c(C(=O)OCC)cc1C#N | 94
Cn1c(SCc2ccccc2)nnc1-c1cccs1 | -147*
COC(=O)c1ccc2nc(-c3ccc4c(c3)OCO4)cn2c1 | 95
O=C(O)Cc1sc(Nc2ccccc2)nc1-c1ccc(Cl)cc1 | -149*
O=C(NC(=S)NCC1CCCO1)c1ccc(Br)o1 (stereo not drawn) | -108*
O=C(NCc1cccnc1)c1ccc(-c2ccccc2[N+](=O)[O-])o1 | -64*
Cc1ccc(NC(=O)c2ccc(F)cc2)nc1 | -107*
Cc1cc(N/N=C/c2ccccc2Br)nc2ccccc12 | -196*
Cc1ccc(Cn2ccc(C3CC3)n2)cc1 | -101*
Oc1c(C=C2N=c3ccccc3=N2)sc(=S)n1-c1ccc(F)cc1 | -65*
CC1(C)CC(=O)C(C=Nc2ccc3c(c2)OCO3)=C(O)C1 | -71*
Cc1ccc(-c2cc3nn(-c4ccccc4)c(N)c3c(=O)o2)cc1 | -96*
COCCN(C(=O)c1ccco1)c1nnc(-c2ccc(F)cc2)s1 | -92*
Cc1ccnc(NC(=O)c2ccccc2NC(=O)c2ccc(Cl)cc2Cl)c1 | 69
COCCN=C1NN=C(c2ccc(C)c([N+](=O)[O-])c2)CS1 | -108*
O=C1Nc2cc(C(=O)NCCCN3CCCC3)ccc2S/C1=C\c1ccccc1 | -94*
SMILES | aSyn UTR act
Cc1ccc(Cn2cc(-c3ccccc3)nn2)cc1 | -124*
CCOC(=O)c1cc(-c2ccccc2)nn1Cc1cc(C)no1 | -81*
O=C(Nc1cccc2cccnc12)c1ccc(Br)o1 | -97*
CN(C)S(=O)(=O)Oc1cccc(C(=O)Nc2ccc([N+](=O)[O-])cc2)c1 | -168*
CCN(CC)c1ccc(/C=N/NC(=O)c2cccc(S(=O)(=O)N3CCOCC3)c2)c(O)c1 | 129
CN(C)c1ccc(-c2nnc(SCC3CCCO3)n2C)cc1 (stereo not drawn) | -89*
COc1cccc(-n2cnc3sc(-c4ccccc4)cc3c2=O)c1 | -184*
CCC(=O)Nc1cccc(NC(=O)c2ccc(Br)cc2)c1 | -117*
NC(=S)Nc1cccc2cc3ccccc3cc12 | -101*
Cn1cccc1C(=O)NCCc1ccc(Cl)cc1 | -162*
O=C(CSc1nc2ccccc2o1)Nc1ccc(N2CCOCC2)cc1 | -147*
CCCC(=O)c1ccc(N2CCCCC2)c(F)c1 | -126*
O=C(COC(=O)c1cc(Cl)ccc1O)c1ccc2c(c1)OCO2 | -122*
C#CCOCCOCCOCCNc1nc(N2CCN(C(=O)CCCCCCCCCCNC(=O)[C@H](CCCCN)n3cc(C[C@@H](C)CC)nn3)CC2)nc(N2CCN(C(=O)CCCCCCCCCCNC(=O)[C@H](CCCCN)n3cc(C[C@@H](C)CC)nn3)CC2)n1 | 107
Nc1c(-c2ccccn2)cnn1-c1nc(-c2ccc(F)cc2)cs1 | -79*
N#C/C(=C/c1ccc(N2CCOCC2)o1)c1ccc(Cl)cc1 | -286*
O=C(COc1ccc(F)cc1)Nc1nccs1 | -91*
O=C(O)c1cccc(S(=O)(=O)Nc2ccccc2C(=O)NCCc2ccccc2)c1 | -64*
C#CC[N+](C)(C)CCCCCCCCCCCC | 77
COc1ccc(NC(=O)c2ccccc2NC(=O)CSc2ccc(Cl)cc2)cc1 | -67*
c1ccc(-c2csc(-c3ccncc3)n2)cc1 | -74*
Cc1ccc(/C=C(\C#N)c2nc3ccccc3[nH]2)s1 | -229*
N#C/C(=N\Nc1ccccc1)C(=N)N1CCCCC1 | -78*
CC(Cc1cccs1)NC(=O)Nc1cccc(Cl)c1 (stereo not drawn) | -62*
c1csc(CSc2nnc3sc4ccccc4n23)c1 | -81*
SMILES | aSyn UTR act
Nc1c(C(=O)Nc2ccccc2F)sc2nc(-c3ccco3)ccc12 | -118*
O=C(/C=C\Nc1ccc2c(c1)OCO2)c1cccs1 | -147*
COc1ccc(OCc2cccc(C(=O)Nc3ccc(CN4CCCCC4)cc3)c2)cc1 | -112*
O=C(c1cc(-c2cccc(O)c2)on1)N1CCCC1 | -106*
CCN1CCc2c(sc(NC(=O)c3ccc4ccccc4c3)c2C(N)=O)C1 | -194*
COc1c(Cl)cc(C(=O)NN)cc1Cl | 99
O=c1c(-c2ccc(O)cc2)coc2cc(O)ccc12 | -93*
Cc1cnc(C(=O)Nc2ccc(N3CCN(C(=O)OC(C)(C)C)CC3)cc2)cn1 | -89*
COc1cc(OC)cc(-c2cc3nc(C)cc(N4CCN(C(=O)c5ccco5)CC4)n3n2)c1 | -70*
Cc1nc(SCC(=O)Nc2nc3ccccc3s2)c(C#N)c(C)c1C | 100
COc1ccc(C(=O)Nc2cccc3cccnc23)cc1OC | -72*
CC(=O)c1cccc(NC(=O)c2sc(Cl)nc2C)c1 | -65*
Oc1ccc(/C=N/Nc2ccc(C(F)(F)F)cn2)cc1 | -280*
C/C(=N\NC(=O)c1ccoc1C)c1ccc(Br)s1 | -65*
O=C(NC1CCCCC1)C(=O)c1c[nH]c2ccccc12 | -115*
CCOC(=O)c1sc2ccccc2c1NC(=O)c1coc2ccccc2c1=O | -74*
CCNC(=O)c1cc2c(=O)n3cccc(C)c3nc2n(CCc2ccccc2)c1=N | -105*
Cc1ccc(S(=O)(=O)c2nc(S(C)(=O)=O)sc2N2CCOCC2)cc1 | -72*
O=C(Nc1nc2ccsc2c(=O)s1)C1CCC1 | -96*
N/C(=N\OC(=O)c1ccc2ccccc2c1)c1ccc(Br)cc1 | -103*
O=C(NCCC1=CCCCC1)c1coc(=O)c(Br)c1 | -65*
COc1cc(CNc2ccc3c(c2)CCC3)cc(OC)c1O | -226*
CCCc1ccc2oc(C(=O)N(C)Cc3cnccn3)c(C)c2c1 | -73*
CC(C)c1ccc(C2C3=C(COC3=O)Nc3cc4c(cc32)OCO4)cc1 (stereo not drawn) | 123
CCCC(=O)Nc1ccc(-c2csc(N/N=C\c3ccncc3)n2)cc1 | -116*
SMILES | aSyn UTR act
O=C(CCSc1ccccc1)N1CCCC1 | -80*
COc1ccc(C(=O)N[C@H](C(=O)Nc2nc3c(s2)CCCC3)C(C)C)cc1 | -201*
CCCN(CCC)CCNC(=O)CCC(=O)Nc1ccc2nc(N3CCOCC3)cc(C)c2c1 | -90*
Fc1ccccc1/C=N/Nc1nc(-c2ccccn2)nc2ccccc12 | 81
O=C(Nc1ncc(Cc2cccc(Cl)c2)s1)C1CCCO1 (stereo not drawn) | -161*
O=C(CSCc1ccco1)c1cccs1 | -174*
CNC(=O)c1cc2c(cn1)[nH]c1ccccc12 | -98*
O/N=C/c1cc(Br)ccc1OCc1ccc(F)cc1 | -79*
Cc1occc1C(=O)NNC(=S)Nc1ccccc1C(F)(F)F | -86*
O=C(N/N=C/C(Br)=C/c1ccccc1)c1cccs1 | -366*
CCn1cc(NC(=O)CCl)c(C)n1 | -104*
COc1ccc(NC(=O)C(=O)c2cn(CC(=O)N3CCCC3)c3ccccc23)cc1 | 105
CCc1nonc1NC(=O)c1oc2ccc(C)cc2c1C | -112*
COc1ccc(C(=O)Nc2ccc3ccccc3c2)cc1OC | -176*

Assay outcomes from PubChem BioAssay.
